For 40 molecules, growth results are on record in PubChem BioAssay (NCI).

Each structure is given as a SMILES string. This is part of a sample that, as a whole, favours compounds with a hit. Of some 83,000 tested, about 20% had one in any assay.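 Percent growth is the endpoint: 0 to 100 indicates growth inhibition (40 means 60% inhibition), 0 means no net growth, and negative values indicate cell death.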 Calls of active or inactive are those of the source.

This assay relates to BT-549 breast. As to the kind of experiment: NCI-60 one-dose screen, 48 h (100 = growth as untreated, 0 = no growth, -100 = all killed). Conditions: 10 µM unless noted. Here is the method: Growth inhibition of the BT-549 human tumor cell line is measured as a screen for anti-cancer activity. Cells are grown in 96 well plates and exposed to the test compound for 48 hours. Compounds are tested at a single concentration, which is 10^-5 M for most compounds. The reported endpoint is percent growth (GI% or GIPRCNT), where numbers from 0 - 100% represent growth inhibition, and numbers from -100% - 0 represent cell death. For example, a value of 40 represents 60% growth inhibition. A value of 0 means no net growth occurred over the course of the experiment. A value of -40 indicates 40% of cells at the beginning of the experiment died by the end of the experiment. A value of -100 means all cells are dead at the end of the experiment.
NCI-60 Human Tumor Cell Lines Screen was performed using the standard one-dose NCI protocol, which is described in more detail at https://dtp.cancer.gov/discovery_development/nci-60/default.htm.
Compounds with GIPRCNT values below 10 were considered active. Activity score was based on GIPRCNT using the following formula: […]
Score is 0 for GIPRCNT values of 100 or above, 50 for GIPRCNT values of 0, and 100 for GIPRCNT values of -100.
As for `O=CNc1ccc2c(c1)Cc1cc([N+](=O)[O-])ccc1-2`, the growth was 16.5% (inactive). Take `CCSc1nc(Nc2ccc(S(=O)(=O)Nc3ccon3)cc2)c(C#N)c(-c2cccc(Br)c2)n1`: the growth was 90.2% (inactive). For `O=C(O)CNC(=O)C1(N2C(=O)c3ccccc3C2=O)CCCC1` the value was 101% (inactive); for `CCSCC1CC(O)(c2ccccc2)C(c2ccccc2)C(c2ccc(Cl)cc2)O1` (stereo not given), 1.88% (active); for `CCSc1nc(-c2ccco2)n2nc(-c3ccco3)cc2n1`, 107% (inactive). For `CCCCCCCCCCCCC1CCCC(C)C1` (stereo not given) the value was 102% (inactive); for `C/C(=C\CCc1ccoc1)CC/C=C(\C)CCCNc1ccc(F)cc1`, 97.1% (inactive). For `CCc1nn2c(-c3ccc(Cl)cc3C)c(-c3cc(OC)c(OC)c(OC)c3)nc2s1` the value was 101% (inactive); for `Nc1ccc(Oc2c(F)c(F)c(Oc3ccc(N)cc3)c(F)c2F)cc1`, 108% (inactive); for `COc1cccc(/C=N/Nc2nc3ccccc3s2)c1OC`, 78.5% (inactive). On to `COc1ccccc1-n1c(-c2ccc(O)cc2C)cn2c3c(=O)[nH]c(=O)n(C)c3nc12`, for which the growth was 135% (inactive). To `c1ccc2nc(N/N=C3\CCCCC3C3CCCCC3)ccc2c1` (stereo not given) belongs 61% (inactive); to `COc1ccc2c(=O)c(OC)c(-c3cc(OC)c(OC)c(OC)c3)oc2c1`, 117% (inactive); to `CCSc1ncc(Br)c(Sc2nc(N)nc3nc[nH]c23)n1`, 65.3% (inactive). For `COc1cccc(/C=N\NC(=O)c2ccncc2)c1O` the value was 49.8% (inactive). `COP(=O)(OC)C(c1ccc(O)cc1)(c1ccc(O)cc1)c1ccc(O)cc1`: the growth is 133% (inactive).

For `O=C(NC1CCCCC1)c1ccc(Nc2ncnc3c2cnn3-c2ccccc2)cc1`, the growth is 59.8% (inactive). For `CCN(CC)CCCCCCCNc1c2ccc(Cl)cc2nc2ccc(OC)cc12` the value was -20.9% (active). For `[N-]=[N+]=NCc1ncc(-c2ccc(C(F)(F)F)cc2)c(NC2CCCCCC2)n1` the value was 81.9% [50 µM] (inactive). To `O=C1NC(=O)/C(=C\c2ccco2)S1` belongs 104% (inactive); to `CC[C@@H](C)/C=C(C)/C=C/C(O)=C1\C(=O)N[C@@H](Cc2ccc(OC(=O)[C@@](OC)(c3ccccc3)C(F)(F)F)cc2)C1=O`, 88.8% (inactive); to `COc1ccc(Cl)cc1Nc1nc(C(F)(F)F)ccc1C(=O)N/N=C/c1c(Cl)cccc1Cl`, 48.6% (inactive).

For the molecule `CS(=O)(=O)N1CCN(Cc2cc3nc(-c4cccc5[nH]ncc45)nc(N4CCOCC4)c3s2)CC1` (tested in a mixture with another compound), the growth was 33.6% (inactive). For `Clc1ccc2[nH]cc(-c3cncn3CCc3ccccc3)c2c1` the value was 40.3% (inactive); for `CCOC(=O)CCN(c1c(Cl)ssc1=O)C(C)C`, 95.7% (inactive); for `Cc1cnc2nc(-c3ccc(N(C)C)cc3)cn2c1`, 112% (inactive). For `CCN(Cc1cccc(S(=O)(=O)[O-])c1)c1ccc(C(=C2C=CC(=[N+](CC)Cc3cccc(S(=O)(=O)O)c3)C=C2)c2ccccc2S(=O)(=O)O)cc1` the value was 104% (inactive); for `COc1ccc2c(c1)[n+](=O)c(C(=O)/C=C/c1cc(OC)c(OC)c(OC)c1)c(C)n2[O-]`, 28.8% (inactive); for `CCOC(=O)C(Br)=P(c1ccccc1)(c1ccccc1)c1ccccc1`, 117% (inactive). For `CCOc1nc(-c2ccco2)n2nc(-c3ccco3)cc2n1` the value was 119% (inactive); for `Oc1c(N=Nc2nn[nH]n2)ccc2ccccc12`, 83.2% (inactive).

Turning to `O=C(Nc1ccc(Cl)cc1)Nc1ccccc1CNc1nc(Nc2ccc(OCCN3CCCC3)cc2)ncc1Cl`, the growth is 77.6% (inactive). For `COc1ccc(C(=O)/C=C/c2cccc(Nc3ccnc4cc(Cl)ccc34)c2)cc1` the value was 20.6% (inactive); for `CCCCc1n(Cc2ccc3ccccc3c2)cc[n+]1Cc1ccc2ccccc2c1`, -76.4% (active). To `c1ccc(-c2n(Cc3ccc4ccccc4c3)cc[n+]2Cc2ccc3ccccc3c2)cc1` belongs -77.5% (active). To `C[C@@H]1C[C@@H]([C@@H](CC2CC(=O)NC(=O)C2)OC(=O)CC(=O)c2ccccc2)C(=O)[C@@H](C)C1` belongs 14.6% (inactive).

Consider `O=Cc1ccccc1C(=O)O`, for which the growth was 102% (inactive).

In the case of `O=C1OC(Oc2ccccc2)(c2ccccc2)c2ccccc21` (stereo not given), the growth is 102% (inactive). To `Nc1c(C(=O)Nc2cccc(Cl)c2)sc2nc3c(cc12)C(O)CCC3` (stereo not given) belongs 56% (inactive). For `CCOC(CNCc1cc(C)c2[nH]c3ccccc3c2c1C)OCC` the value was 76.4% (inactive).
